Screens (PubChem)
TGFb SMAD3 inh – TGF-b pathway inhibition; Potency, µM (top dose mostly 46.1 µM), for the others: at the highest dose activity, negative = inhibition, usual class: inhibitors; HepG2 CAGA-GFP TGF-b/SMAD3 reporter, GFP fluorescence, 18 h; TGF-beta stimulated, 500 pg/mL final; 1.2% of 410,000 active; note: % is set by controls: 0 for no effect and ±100 for the full control effect; nearly all actives have a fitted effect of over 65% in size
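HEPG2 CAGA-GFP reporter cells (1000/well, DMEM with 1% FBS) received compounds, then recombinant TGF-beta at 500 pg/mL final for 18 hours at 37 degrees C. Per-cell GFP summed per well was normalised to unstimulated and stimulated DMSO controls before curve fitting.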
TDP1 cell CPT – DT40-hTDP1 cell growth loss with CPT | chicken DT40 Tdp1-/-;hTDP1 cells + 20 nM CPT, ATP luminescence, 48 h | Potency, µM (titrated, usually from 46.2 µM), for the others: top-dose activity change, negative = growth inhibition, usual class: inhibitors | 12% of 420,000 active | AID 686979; note: % is set by controls: 0 for no effect and ±100 for the full control effect; nearly all actives have a fitted effect of over 55% in size
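Chicken DT40 Tdp1-/- cells stably complemented with human TDP1 were seeded at 400 cells/well in medium containing 20 nM camptothecin, exposed to pin-transferred compounds, and grown at 37 °C for at least 48 hr. Viability was read as ATP luminescence.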
HepG2 viability – counter-screen for TGF-b inhibitors: cytotoxicity in HepG2 cells | 0.76% of 410,000 active | HepG2 CAGA-GFP viability, ATP luminescence, 18 h | Potency, µM (doses to about 46.1 µM), without a hit: at the highest dose activity change, negative = cytotoxicity, most hits filed as cytotoxic | AID 588856
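HepG2 CAGA-GFP cells (1000/well, DMEM with 1% FBS) received compound, then TGF-beta at 500 pg/mL final, and were incubated 18 hours at 37 degrees C. Viability was read by CellTiter-Glo luminescence. Media-only wells were set as complete cell-killing and DMSO as no toxicity.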
DT40 TDP1 no CPT – qHTS for Inhibitors of human tyrosyl-DNA phosphodiesterase 1 (TDP1): qHTS in cells in absence of CPT | 15% of 420,000 active | DT40 Tdp1-/- hTDP1 cells, no CPT, ATP luminescence, 48 h | Potency, µM (series often up to 46.2 µM), for the others: top-dose activity change, negative = growth inhibition, hits mostly inhibitors; note: % is set by controls: 0 for no effect and ±100 for the full control effect; nearly all actives have a fitted effect of over 55% in size
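Seeded 400 DT40-hTDP1 cells/well (vehicle DMSO, no 20 nM CPT); pinned compounds; ≥48 hr at 37 °C; CellTiter-Glo luminescence as viability measure.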
HT1080 IDH1KD tx – HT-1080 IDH1 knockdown cell toxicity (counter line). HT-1080 IDH1 knockdown viability, ATP luminescence, 48 h. Potency, µM (titrated, usually from 46.1 µM), without a hit: top-dose activity, negative = toxicity, actives largely listed as cytotoxic. 2% of 360,000 active. AID 686971;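 note: 0% = DMSO wells and -100% = cell-free medium wells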
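Assay cells: HT-1080 with IDH1 knockdown, 750 per well, RPMI/5% FBS. Exposure: 48 h at 37 °C following 2 h pre-incubation. Read: CellTiter-Glo luminescence; fitted concentration-response, curve class assigned.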
HT1080NT lethal – kills 2HG-producing HT-1080-NT fibrosarcoma cells. HT-1080-NT fibrosarcoma viability, CellTiter-Glo ATP luminescence, 48 h. Potency, µM (highest dose often 46.1 µM), inactives show at the top dose activity, negative = less viability, usual class: cytotoxic. 1.6% of 360,000 active;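 note: NT is the 2HG producing partner of a matched IDH1 knockdown line; 0% = DMSO-treated cells and -100% = media-only wells without cells; nearly all actives have a fitted effect of over 55% in size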
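A 48-hour cytotoxicity screen used HT-1080-NT cells plated 2 hours before compound delivery. ATP-based CellTiter-Glo luminescence measured viability, normalized to DMSO and no-cell controls.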
* = called active by the depositor; ? = inconclusive; . = no result shown. Only some compounds are listed: those with a hit (about 17% of all), similar ones and a draw of the others. Calls come from the whole dose curve; as a rule, active = well fitted curve in the direction sought with a large enough effect; inconclusive = small, poorly fitted or top-dose-only effect, or another doubt; inactive = no such curve, though single readings can be large; an effect the other way counts as inactive or inconclusive. Potency is the fitted concentration of half-maximal effect.

SMILES	TGFb SMAD3 inh	TDP1 cell CPT	HepG2 viability	DT40 TDP1 no CPT	HT1080 IDH1KD tx	HT1080NT lethal
CC(C)[C@@H](C)/C=C/[C@@H](C)[C@H]1CC[C@H]2/C(=C/C=C3\C[C@@H](O)CC[C@@H]3C)CCC[C@]12C	.	?	.	16.8µM*	.	.
COc1cccc(Nc2ccc([N+](=O)[O-])c3nonc23)c1	-23.0%	?	0.9%	-11.9%	23.1µM*	14.6µM*
COc1ccc(CCNC(=O)c2ccc3c(c2)nc2n3CCOC2)cc1OC	-21.3%	3.2%	12.2%	4.3%	.	.
Cc1ccc(C)c2nc(Cl)c(C3NC(=O)c4ccccc4N3)cc12 (stereo not drawn)	-10.2%	?	0.5%	16.4µM*	?	?
CCC1CN(C(=O)N2CCC(C(=O)NCc3ccccc3F)CC2)c2ccccc2O1 (stereo not drawn)	0.0%	?	-4.7%	14.6µM*	.	.
Cc1ccc(/C=N/NC(=O)c2cc(-c3cccnc3)nc3ccccc23)cc1	?	2.06µM*	3.5%	1.46µM*	1.3µM*	1.46µM*
COc1ccc(CC(=O)OCc2nnc(-c3ccccc3)o2)cc1	-7.0%	-2.3%	-0.9%	-2.0%	8.1%	6.2%
COc1cccc(OC2(C)CCN(Cc3ccc(-c4ccccn4)cc3)C2)c1 (stereo not drawn)	2.9%	20.6µM*	-19.3%	?	-24.3%	-26.4%
CC(C)C(=O)Nc1cccc(COc2cccc(CN(Cc3ccccc3)C(=O)OC(C)(C)C)c2)c1	-21.4%	?	-21.0%	?	-13.0%	-0.7%
NC(C(=O)O)c1ccc(P(=O)(O)O)cc1 (stereo not drawn)	.	-4.1%	.	-7.2%	.	.
COc1ccc(CCC(=O)Nc2ccc(C)c([N+](=O)[O-])c2)cc1	-24.3%	-10.3%	-17.7%	-25.5%	15.8%	12.2%
CSc1nnc(-c2ccco2)n1-c1ccccc1	0.1%	18.4µM*	-7.1%	?	15.6%	8.5%
CC(C)n1c(=O)c2ccccc2n1Cc1cn(-c2ccccc2)nn1	13.8%	-12.4%	-1.9%	?	-0.4%	0.5%
COc1ccc(-c2nn3c(=O)cc(CN4CCN(C(=O)Nc5cc(C)ccc5C)CC4)nc3s2)cc1	13.2%	-8.6%	-2.7%	?	.	.
CCOc1ccc(Cl)cc1-c1cc(C(=O)NCc2cccc(C(F)(F)F)c2)[nH]n1	?	10.3µM*	-26.0%	13µM*	?	?
COc1ccc(C2(CNC(=O)c3cccc([N+](=O)[O-])c3)CCOCC2)cc1	-0.9%	8.3%	9.0%	?	6.0%	8.4%
Cn1c(=O)cc(OCCCC(=O)Nc2ccc(F)cc2)c2ccccc21	19.9%	13µM*	-40.6%	14.6µM*	.	.
O=c1c(-c2cc(F)cc(F)c2)nc2cnc(N3CCNCC3)nc2n1Cc1cccs1	.	?	.	20.6µM*	.	.
O=C1c2ccccc2NC(c2cc(Br)c3c(c2)OCO3)N1Cc1ccco1 (stereo not drawn)	?	?	-5.9%	17.8µM*	.	.
CS(=O)(=O)c1ccc(Cl)c(NC(=O)CSc2nnc(C3CC3)n2C2CC2)c1	-0.1%	11.3%	-2.1%	3.2%	4.5%	0.6%
CCCC(C)NC(=O)Cc1ccc(Br)cc1 (stereo not drawn)	-9.5%	-14.7%	5.0%	-22.3%	11.0%	9.8%
